For the assay, the target named is T1, ETS1 (UniProt P14921).
T1 sequence: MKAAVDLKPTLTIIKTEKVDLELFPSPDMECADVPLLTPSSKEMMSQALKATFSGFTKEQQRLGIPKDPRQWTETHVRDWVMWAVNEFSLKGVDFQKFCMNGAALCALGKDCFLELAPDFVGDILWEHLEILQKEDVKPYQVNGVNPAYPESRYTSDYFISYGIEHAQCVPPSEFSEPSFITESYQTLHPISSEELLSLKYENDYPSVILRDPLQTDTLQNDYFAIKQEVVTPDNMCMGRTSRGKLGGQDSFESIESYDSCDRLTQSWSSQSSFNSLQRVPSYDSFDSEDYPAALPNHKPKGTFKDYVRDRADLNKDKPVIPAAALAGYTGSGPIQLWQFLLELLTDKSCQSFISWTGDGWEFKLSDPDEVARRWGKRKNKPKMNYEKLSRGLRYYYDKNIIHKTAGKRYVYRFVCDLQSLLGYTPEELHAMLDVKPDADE
The assay can be described thus: TF binding intensity (PBM fluorescence), negative control probe (arbitrary fluorescence units); higher = stronger binding. How it is done: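 gcPBM negative-control 36-bp genomic probes lacking TF binding sites. Each was incubated with recombinant human ETS1 or RUNX1 alone and detected by antibody fluorescence. Values are medians over replicate spots (4 spots for the ETS1-RUNX1 arrays, 3 for the ETS1-ETS1 array). The probes sit in constant array flanks that are not printed.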

Here are results for 13 sequences from the supplement of paper PMC10681739.

Sequence “CCCTTCGCCATTGCAGCCATGCCACCCCTCCTTCTC (protein concentration 10 nM)” came in with a TF binding intensity of 149. The figure for “ACTTTCTATGAGGCTGCCACTCCTGGTACCACACAT (protein concentration 10 nM)” is 133; for “AGCGGGAGGGAGGCCAGGGAAGGCTGCTGGGGGTCG (protein concentration 10 nM)” it is 142; for “GGCGGCGCCGGCGGCTGCGGGGTTATCTCCGCGGCC (protein concentration 10 nM)” it is 107. With “GAAGCCAGTGAGCCAGGAGTGCTGATTGGTTAGGGA (protein concentration 10 nM)” the figure was 107; with “TGCCGTGTACTTGATCTTGTCCCACAGAATCACCTG (protein concentration 10 nM)”, 112.

For “GTTAGAATGCAACCTTTTGACTTATATCTTTTCCCC (protein concentration 10 nM)”, the TF binding intensity came out at 140. For “CTTCAAAGGCCCCGCATTAGCTGGGGTCGATCCAGA (protein concentration 10 nM)”, the TF binding intensity was 154. With “AACAGCCCCCTGAACTGCAGGGTGTGACTGTTAGCC (protein concentration 10 nM)”, the TF binding intensity stood at 140. The figure for “AACTTGTCCCTGGAATGTGGTTGAAACAGACTTAGG (protein concentration 1 nM)” is 448. The figure for “CACAGGTTCTTCTTCAAGGGCAGGGCACTGCACCTT (protein concentration 10 nM)” is 110; for “ATACATACCTTTCACCCTCCATTGTGTGAGGCCCAG (protein concentration 10 nM)” it is 114; for “GATGCTTTTGTCCCACTAGGGCTCGTGCCTTAGTGA (protein concentration 10 nM)” it is 112.
